D2 PAM-1 – potentiates the human D2 dopamine receptor allosterically; P14416; DiscoveRx D2 beta-arrestin cells, luminescence, 90 min; 100% = 57 uM dopamine signal; potentiation, % (test concentration not listed); 360,000 compounds, 0.23% hits; in the data active = potentiation above about 50%
Target sequence (P14416 whole entry, looked up): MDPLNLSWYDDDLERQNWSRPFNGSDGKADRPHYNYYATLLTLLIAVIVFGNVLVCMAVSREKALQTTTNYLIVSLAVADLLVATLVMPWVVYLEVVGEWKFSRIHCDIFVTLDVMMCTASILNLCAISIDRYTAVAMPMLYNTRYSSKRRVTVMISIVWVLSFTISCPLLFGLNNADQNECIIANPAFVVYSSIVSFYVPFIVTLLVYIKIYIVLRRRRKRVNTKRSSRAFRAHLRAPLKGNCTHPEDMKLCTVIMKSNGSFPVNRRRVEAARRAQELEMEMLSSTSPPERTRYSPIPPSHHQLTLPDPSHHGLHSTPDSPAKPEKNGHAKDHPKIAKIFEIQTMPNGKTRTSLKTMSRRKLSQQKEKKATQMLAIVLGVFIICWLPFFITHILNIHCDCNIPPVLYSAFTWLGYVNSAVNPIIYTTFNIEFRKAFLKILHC
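PathHunter beta-arrestin assay in DiscoveRx D2 cells. Compounds were added with an EC20 of dopamine (50 nM final) for 90 min at 37 deg C. Luminescence was read 1 h after detection reagent, with 57 uM dopamine as the EC100 control.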
D2 antagonist – antagonizes the human D2 dopamine receptor; HEK293 TREx D2 cells, calcium flux, dopamine EC80; P14416; inhibition, % at 10 µM; 340,000 compounds, 2% hits; in the data active = inhibition above about 30%; inactive = below that, where a call was filed
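In this primary screen, negative modulation is detected by tracking calcium flux after an EC80 dopamine challenge in inducible HEK293 T-REx D2 cells preexposed to test compound for 180 s.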
D2 ag-1 – agonists of human D2 dopamine receptor; P14416; HEK293 T-REx D2 cells, calcium flux agonist mode; activation, % at 2 µM; 340,000 compounds, 0.53% hits; AID 485358;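 active = activation over 3 SD above normal in the single-dose calcium agonist read, cut at about 30% in these data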
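Agonism is scored from calcium flux in a force-coupled, inducible HEK293 cell line expressing D2, read kinetically for 180 s after compound addition against dopamine controls.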
D2 PAM-2 – D2 dopamine receptor (human) potentiation; potentiation, % at 10 µM; HEK293 T-REx D2, calcium flux, EC20 dopamine potentiation; 340,000 compounds, 0.34% hits; AID 485347;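 active = potentiation over 3 SD above the plate norm, cut at about 30% in these data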
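Potentiation of an EC20 dopamine calcium response measured kinetically over 180 s, after a preceding 180 s compound-only read flagging agonists. Cells: inducible Hek293 Trex D2 line, 4000/well, cultured overnight at 30 C before dye loading.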
D2 ag-2 – agonists of human D2 dopamine receptor (beta-arrestin); DiscoveRx PathHunter D2 beta-arrestin, luminescence, 90 min; 100% = 57 uM dopamine signal; activation, % (no concentration beside the values); 360,000 compounds, 0.084% hits; in the data active = activation above about 40%
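Agonist mode: compounds alone added to overnight-plated D2 PathHunter cells for 90 min at 37 C, with 57 uM final dopamine (EC100) defining full response. Beta-arrestin recruitment detected by chemiluminescent reagent, read after 1 h at ambient temperature.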
A number is an active result. A selection: hits, their analogues and other compounds. The true share with any hit is near 2.4%.

Screening Cc1cccc(NC(=O)CNC(=O)CN2C(=O)NC3(CCCc4ccccc43)C2=O)c1C (stereo unspecified) returned D2 PAM-1 inactive, D2 antagonist inactive, D2 ag-1 inactive, D2 PAM-2 inactive and D2 ag-2 inactive.
CC(C)(C)CC(=O)Nc1nnc(SCC(=O)NC2CCCCC2)s1 was read as D2 PAM-1 inactive, D2 antagonist inactive, D2 ag-1 inactive, D2 PAM-2 inactive and D2 ag-2 inactive.
`Cc1ccc(C2C(C(=O)c3cccs3)=C(O)C(=O)N2c2nnc(C)s2)cc1` (stereo unspecified) gave D2 PAM-1 inactive, D2 antagonist inactive, D2 ag-1 40, D2 PAM-2 inactive and D2 ag-2 inactive.
`COc1ccccc1/C=C/c1nc(C#N)c(N2CCN(C)CC2)o1` gave D2 ag-1 inactive and D2 PAM-2 inactive.
Screening CC1CCC(NC(=O)CCc2cn(Cc3ccc(F)cc3)c3ccccc23)CC1 (stereo unspecified) returned D2 ag-1 inactive and D2 PAM-2 inactive.
O=C(Nc1cccc(F)c1)c1ccc2c(c1)OCO2 was read as D2 PAM-1 inactive, D2 antagonist 31, D2 ag-1 inactive and D2 ag-2 inactive.
`COc1cccc(N2CCN(C(=O)c3cc4c(OC)c(OC)c(OC)cc4[nH]3)CC2)c1` gave D2 PAM-1 inactive, D2 antagonist 37.8, D2 ag-1 inactive, D2 PAM-2 inactive and D2 ag-2 inactive.
For CCOC(=O)c1ccc(NC(=O)CN2C(=O)c3cccnc3Sc3ccccc32)cc1 the results were D2 ag-1 inactive and D2 PAM-2 inactive.
COc1ccc(-c2cc(C(=O)NC3CCCC3)c3ccccc3n2)cc1OC was read as D2 PAM-1 inactive and D2 ag-2 inactive.
Screening COc1ccc(NC(=O)C2CC(=O)N(Cc3ccc(C)cc3)C2)cc1S(=O)(=O)N1CCCCC1 (stereo unspecified) returned D2 PAM-1 inactive, D2 antagonist 43, D2 ag-1 inactive, D2 PAM-2 inactive and D2 ag-2 inactive.
`COc1ccccc1C(=O)Nc1nc(-c2ccc(S(=O)(=O)N3CCOCC3)cc2)cs1` gave D2 PAM-1 56, D2 antagonist inactive, D2 ag-1 inactive, D2 PAM-2 inactive and D2 ag-2 inactive.
Screening Oc1ccc(/C=N/N2CCCCC2)cc1O returned D2 PAM-1 inactive, D2 PAM-2 inactive and D2 ag-2 43.5.
`NNc1nc(Nc2ccc([N+](=O)[O-])cc2)nc(N2CCCCCC2)n1` gave D2 PAM-1 inactive, D2 antagonist inactive, D2 ag-1 inactive, D2 PAM-2 inactive and D2 ag-2 inactive.
Screening O=C(CN1C(=O)NC2(CCCCCC2)C1=O)N1CCN(c2ccc(F)cc2)CC1 returned D2 PAM-1 inactive, D2 antagonist inactive, D2 ag-1 inactive, D2 PAM-2 inactive and D2 ag-2 inactive.
For O=C(COc1ccc(Br)cc1)Nc1ccc2c(c1)C(=O)NC2=O the results were D2 PAM-1 inactive, D2 antagonist 33, D2 ag-1 inactive, D2 PAM-2 inactive and D2 ag-2 inactive.
Screening O=C1CC(C(=O)Nc2ccccc2)N=C(N2CCOCC2)N1 (stereo unspecified) returned D2 PAM-1 inactive, D2 antagonist inactive, D2 ag-1 inactive, D2 PAM-2 inactive and D2 ag-2 inactive.
For Cc1ccc(C(C)C)c(OCCN(C)C)c1 the results were D2 PAM-1 inactive, D2 antagonist inactive, D2 ag-1 inactive, D2 PAM-2 inactive and D2 ag-2 inactive.
Screening CC1Cc2nc(SCC(=O)N3CCc4ccccc43)n(C)c(=O)c2S1 (stereo unspecified) returned D2 PAM-1 inactive, D2 antagonist inactive, D2 ag-1 inactive, D2 PAM-2 inactive and D2 ag-2 inactive.
`Cc1cc(NC(=O)CCSc2nc(-c3ccco3)cc(C(F)(F)F)n2)no1` gave D2 PAM-1 inactive, D2 antagonist inactive, D2 ag-1 inactive, D2 PAM-2 inactive and D2 ag-2 inactive.
Screening Cc1cc(C)n(-c2ccc([N+](=O)[O-])cc2)n1 returned D2 PAM-1 inactive, D2 antagonist 34, D2 ag-1 inactive, D2 PAM-2 inactive and D2 ag-2 inactive.
Screening CN1CCN(C2Cc3ccccc3Sc3cc(C(F)(F)F)ccc32)CC1 (stereo unspecified) returned D2 PAM-1 inactive and D2 ag-2 inactive.
